PubChem BioAssay (NCATS)
Records with an inconclusive call do not appear. The source made the active and inactive calls. Unless noted, calls come from the whole dose curve.

Target: Peroxisome proliferator-activated receptor gamma (Homo sapiens) (UniProt P37231)
Sequence (P37231 whole entry, looked up): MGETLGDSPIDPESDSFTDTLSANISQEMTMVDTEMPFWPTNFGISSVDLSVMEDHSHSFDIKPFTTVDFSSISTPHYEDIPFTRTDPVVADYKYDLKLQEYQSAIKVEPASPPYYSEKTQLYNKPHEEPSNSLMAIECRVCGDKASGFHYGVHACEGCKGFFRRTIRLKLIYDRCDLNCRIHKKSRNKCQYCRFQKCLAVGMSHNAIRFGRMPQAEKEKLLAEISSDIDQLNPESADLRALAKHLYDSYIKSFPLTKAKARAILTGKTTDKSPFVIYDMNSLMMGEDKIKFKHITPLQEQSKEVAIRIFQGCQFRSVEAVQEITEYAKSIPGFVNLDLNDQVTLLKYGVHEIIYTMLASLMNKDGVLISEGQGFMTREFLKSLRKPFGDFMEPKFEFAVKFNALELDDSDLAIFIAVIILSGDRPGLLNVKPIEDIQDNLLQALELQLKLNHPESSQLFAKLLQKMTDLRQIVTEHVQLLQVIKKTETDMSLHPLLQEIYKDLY
Test: qHTS assay for small molecule antagonists of peroxisome proliferator-activated receptor gamma signaling (AID 588537; active = well fitted inhibition curve with a large enough effect in the signal ratio, with a control signal flat, not every such curve was filed as active; the % refers to the signal ratio;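 note: reporter cells co-stimulated with 50 nM rosiglitazone agonist during compound treatment; % of control where 0% means no effect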)
Settings: HEK293 PPARg-UAS-bla, beta-lactamase ratio, antagonist mode; series mostly up to 76.8 µM; activity, negative = inhibition: at the top concentration
Procedure, shortened: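 HEK293 cells, PPAR-gamma-UAS-bla, 3000/well. Pre-incubation 6-6.5 h, 37 C. Compound titration with rosiglitazone 50 nM final, 16 h. CCF4 dye, 2 h RT, dual-emission fluorescence.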
With CNc1nc(=O)n(C2CCCCC2)c(=O)n1C the “activity, negative = inhibition” value was 0.724% (inactive).
In the case of CCCCCCCC[Si](Cl)(Cl)Cl, the “activity, negative = inhibition” value is reported as -7.82% (inactive).
With C=Cc1ccc(P(c2ccccc2)c2ccccc2)cc1 the “activity, negative = inhibition” value was -3.03% (inactive).
In the case of CCCC/C=C\CCCCCCCCO, the “activity, negative = inhibition” value is reported as 13.1% (inactive).
For Nc1cc(Cl)nc(C(=O)O)c1Cl, the “activity, negative = inhibition” value was -1.08% (inactive).
With C[Si](Cl)(Cl)[Si](C)(Cl)Cl the “activity, negative = inhibition” value was -0.511% (inactive).
With CCCCCCCCCc1ccccc1 the “activity, negative = inhibition” value was 2.09% (inactive).
With CS/C(=N\O)C(=O)N(C)C the “activity, negative = inhibition” value was 10% (inactive).
With COC(=O)c1c(Cl)nn(C)c1S(=O)(=O)NC(=O)Nc1nc(OC)cc(OC)n1 the “activity, negative = inhibition” value was -16.3% (inactive).
For CC1(C)CC(NCCCCCCNC2CC(C)(C)NC(C)(C)C2)CC(C)(C)N1, the “activity, negative = inhibition” value was -20.5% (inactive).
In the case of Cc1ccc(C(=O)c2ccccc2)cc1, the “activity, negative = inhibition” value is reported as 5.01% (inactive).

Target: Vitamin D3 receptor (Homo sapiens) (UniProt P11473)
Sequence (P11473 whole entry, looked up): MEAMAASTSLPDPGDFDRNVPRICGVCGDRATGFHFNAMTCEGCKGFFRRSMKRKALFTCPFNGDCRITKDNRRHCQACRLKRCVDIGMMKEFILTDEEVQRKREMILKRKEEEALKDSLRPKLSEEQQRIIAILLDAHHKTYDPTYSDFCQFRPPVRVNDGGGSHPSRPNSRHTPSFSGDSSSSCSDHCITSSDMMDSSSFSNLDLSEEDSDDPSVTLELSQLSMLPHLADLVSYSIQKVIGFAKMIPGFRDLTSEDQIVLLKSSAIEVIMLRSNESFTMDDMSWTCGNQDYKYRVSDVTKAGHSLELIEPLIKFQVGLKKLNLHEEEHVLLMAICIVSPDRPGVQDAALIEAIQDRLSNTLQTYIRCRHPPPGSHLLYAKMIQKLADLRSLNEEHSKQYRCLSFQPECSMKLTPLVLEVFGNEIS
Test: qHTS assay for small molecule antagonists of vitamin D receptor signaling (AID 588541);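 note: receptor activated by calcitriol during compound treatment; % is set by controls: 0 for no effect and ±100 for the full control effect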
Settings: HEK293T VDR-UAS-bla, beta-lactamase ratio, antagonist mode; series mostly up to 76.7 µM; activity change, negative = inhibition: at the top concentration
Procedure, shortened: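 VDR-UAS-bla HEK293T cells (2000/well, 2% charcoal-stripped FBS) were treated with titrated compounds plus 1-alpha,25-dihydroxyvitamin D3 (50 nM or 3 nM final) for 16 h at 37 C. CCF4 beta-lactamase fluorescence was read; Hill fits gave IC50.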
In the case of CNc1nc(=O)n(C2CCCCC2)c(=O)n1C, the “activity change, negative = inhibition” value is reported as -2.3% (inactive).
In the case of CCCCCCCC[Si](Cl)(Cl)Cl, the “activity change, negative = inhibition” value is reported as -7.63% (inactive).
In the case of CCCCCCCOC(=O)c1ccccc1C(=O)OCCCCCCC, the “activity change, negative = inhibition” value is reported as 4.99% (inactive).
For C=Cc1ccc(P(c2ccccc2)c2ccccc2)cc1, the “activity change, negative = inhibition” value was 1% (inactive).
In the case of CCCCCCCCCCCCCCCCCCN, the “activity change, negative = inhibition” value is reported as -6.86% (inactive).
For CC(=O)N(CCN(C(C)=O)C(C)=O)C(C)=O, the “activity change, negative = inhibition” value was 4.75% (inactive).
For Nc1cc(Cl)nc(C(=O)O)c1Cl, the “activity change, negative = inhibition” value was 9.06% (inactive).
For C[Si](Cl)(Cl)[Si](C)(Cl)Cl, the “activity change, negative = inhibition” value was 9.02% (inactive).
In the case of CCCCCCCCCc1ccccc1, the “activity change, negative = inhibition” value is reported as 1.87% (inactive).
In the case of CS/C(=N\O)C(=O)N(C)C, the “activity change, negative = inhibition” value is reported as -3.94% (inactive).
In the case of C[Si](Cl)(Cl)c1ccccc1, the “activity change, negative = inhibition” value is reported as -7.03% (inactive).
With COC(=O)c1c(Cl)nn(C)c1S(=O)(=O)NC(=O)Nc1nc(OC)cc(OC)n1 the “activity change, negative = inhibition” value was 6.62% (inactive).
For Cc1ccc(C(=O)c2ccccc2)cc1, the “activity change, negative = inhibition” value was 3.01% (inactive).

Target: Vitamin D3 receptor (Homo sapiens) (UniProt P11473)
Test: qHTS assay for small molecule agonists of vitamin D receptor signaling (AID 588543);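 note: 0% = DMSO basal and 100% = reference agonist control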
Settings: HEK293T VDR-UAS-bla, beta-lactamase ratio, 16 h; series mostly up to 76.8 µM; activation: at the top concentration
Procedure, shortened: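 GeneBLAzer VDR-UAS-bla HEK293T cells in 2% charcoal-stripped FBS medium were dosed with compound titrations for 16 h at 37 °C; CCF4 β-lactamase readout (405 nm ex, 460/530 nm em). EC50 and efficacy from Hill fits, normalized to 50 nM calcitriol (100%) and DMSO (0%).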
In the case of CNc1nc(=O)n(C2CCCCC2)c(=O)n1C, the “activation” value is reported as 1.85% (inactive).
For CCCCCCCC[Si](Cl)(Cl)Cl, the “activation” value was -8.55% (inactive).
With CCCCCCCOC(=O)c1ccccc1C(=O)OCCCCCCC the “activation” value was 2.49% (inactive).
In the case of C=Cc1ccc(P(c2ccccc2)c2ccccc2)cc1, the “activation” value is reported as 3.16% (inactive).
With CCCCCCCCCCCCCCCCCCN the “activation” value was 2.2% (inactive).
With CC(=O)N(CCN(C(C)=O)C(C)=O)C(C)=O the “activation” value was 1.61% (inactive).
For CCCC/C=C\CCCCCCCCO, the “activation” value was -0.949% (inactive).
For Nc1cc(Cl)nc(C(=O)O)c1Cl, the “activation” value was -0.181% (inactive).
For C[Si](Cl)(Cl)[Si](C)(Cl)Cl, the “activation” value was 4.28% (inactive).
For CS/C(=N\O)C(=O)N(C)C, the “activation” value was 3.53% (inactive).
In the case of C[Si](Cl)(Cl)c1ccccc1, the “activation” value is reported as -2.84% (inactive).
In the case of COC(=O)c1c(Cl)nn(C)c1S(=O)(=O)NC(=O)Nc1nc(OC)cc(OC)n1, the “activation” value is reported as 1.85% (inactive).
For CC1(C)CC(NCCCCCCNC2CC(C)(C)NC(C)(C)C2)CC(C)(C)N1, the “activation” value was -2.49% (inactive).

Test system: not listed separately
Test: qHTS assay for small molecule agonists of retinoid X receptor alpha signaling (AID 588544); note: potency is the fitted concentration of half-maximal effect;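 for activation: 0% = DMSO basal wells and 100% = reference agonist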
Settings: HEK293T RXRa-UAS-bla, beta-lactamase reporter, 18 h; 530 nm emission
With CNc1nc(=O)n(C2CCCCC2)c(=O)n1C the max response was -10.1%.
CCCCCCCC[Si](Cl)(Cl)Cl showed a max response of -7.78%.
CCCCCCCOC(=O)c1ccccc1C(=O)OCCCCCCC showed a max response of -2.68%.
Work on C=Cc1ccc(P(c2ccccc2)c2ccccc2)cc1 yielded a max response of -3.97%.
In the case of CCCCCCCCCCCCCCCCCCN, the max response is reported as -24%.
In the case of CC(=O)N(CCN(C(C)=O)C(C)=O)C(C)=O, the max response is reported as -4.71%.
CCCC/C=C\CCCCCCCCO gave a max response of -17%.
For C[Si](Cl)(Cl)[Si](C)(Cl)Cl, the max response was -10.2%.
CCCCCCCCCc1ccccc1 showed a max response of -8.55%.
Work on CS/C(=N\O)C(=O)N(C)C yielded a max response of 6.39%.
With C[Si](Cl)(Cl)c1ccccc1 the max response was -17.5%.
In the case of COC(=O)c1c(Cl)nn(C)c1S(=O)(=O)NC(=O)Nc1nc(OC)cc(OC)n1, the max response is reported as -3.44%.
In the case of CC1(C)CC(NCCCCCCNC2CC(C)(C)NC(C)(C)C2)CC(C)(C)N1, the max response is reported as -2.83%.
For Cc1ccc(C(=O)c2ccccc2)cc1, the max response was 0.662%.

Target: Retinoic acid receptor RXR-alpha (Homo sapiens) (UniProt P19793)
Sequence (P19793 whole entry, looked up): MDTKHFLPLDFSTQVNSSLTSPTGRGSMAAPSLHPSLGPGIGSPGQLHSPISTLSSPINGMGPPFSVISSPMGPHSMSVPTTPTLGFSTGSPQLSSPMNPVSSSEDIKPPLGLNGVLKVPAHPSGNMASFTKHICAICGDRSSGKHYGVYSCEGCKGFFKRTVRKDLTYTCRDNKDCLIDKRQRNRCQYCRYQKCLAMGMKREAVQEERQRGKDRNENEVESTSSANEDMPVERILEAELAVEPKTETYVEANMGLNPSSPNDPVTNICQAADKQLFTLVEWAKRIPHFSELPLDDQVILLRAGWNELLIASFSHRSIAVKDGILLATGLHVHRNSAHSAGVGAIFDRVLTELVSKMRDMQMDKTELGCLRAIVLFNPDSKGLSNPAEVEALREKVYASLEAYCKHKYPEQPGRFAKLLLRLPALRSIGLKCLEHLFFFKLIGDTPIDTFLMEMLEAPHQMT
Test: as above
Settings: HEK293T RXRa-UAS-bla, beta-lactamase reporter, 18 h; series mostly up to 76.7 µM; activation: at the top concentration
In the case of CNc1nc(=O)n(C2CCCCC2)c(=O)n1C, the “activation” value is reported as 29.8% (inactive).
In the case of CCCCCCCC[Si](Cl)(Cl)Cl, the “activation” value is reported as 15.4% (inactive).
With CCCCCCCOC(=O)c1ccccc1C(=O)OCCCCCCC the “activation” value was -12% (inactive).
With C=Cc1ccc(P(c2ccccc2)c2ccccc2)cc1 the “activation” value was -14.6% (inactive).
In the case of CCCCCCCCCCCCCCCCCCN, the Potency is reported as 15.8 µM (active).
For CC(=O)N(CCN(C(C)=O)C(C)=O)C(C)=O, the “activation” value was 0.658% (inactive).
In the case of CCCC/C=C\CCCCCCCCO, the “activation” value is reported as -7.66% (inactive).
For C[Si](Cl)(Cl)[Si](C)(Cl)Cl, the “activation” value was 7.93% (inactive).
For CCCCCCCCCc1ccccc1, the “activation” value was 5.89% (inactive).
In the case of CS/C(=N\O)C(=O)N(C)C, the “activation” value is reported as -6.84% (inactive).
With C[Si](Cl)(Cl)c1ccccc1 the “activation” value was -3.49% (inactive).
In the case of COC(=O)c1c(Cl)nn(C)c1S(=O)(=O)NC(=O)Nc1nc(OC)cc(OC)n1, the “activation” value is reported as -0.888% (inactive).
For CC1(C)CC(NCCCCCCNC2CC(C)(C)NC(C)(C)C2)CC(C)(C)N1, the “activation” value was 8.25% (inactive).
For Cc1ccc(C(=O)c2ccccc2)cc1, the “activation” value was -12.1% (inactive).

Target: Thyroid hormone receptor beta (Homo sapiens) (UniProt P10828)
Sequence (P10828 whole entry, looked up): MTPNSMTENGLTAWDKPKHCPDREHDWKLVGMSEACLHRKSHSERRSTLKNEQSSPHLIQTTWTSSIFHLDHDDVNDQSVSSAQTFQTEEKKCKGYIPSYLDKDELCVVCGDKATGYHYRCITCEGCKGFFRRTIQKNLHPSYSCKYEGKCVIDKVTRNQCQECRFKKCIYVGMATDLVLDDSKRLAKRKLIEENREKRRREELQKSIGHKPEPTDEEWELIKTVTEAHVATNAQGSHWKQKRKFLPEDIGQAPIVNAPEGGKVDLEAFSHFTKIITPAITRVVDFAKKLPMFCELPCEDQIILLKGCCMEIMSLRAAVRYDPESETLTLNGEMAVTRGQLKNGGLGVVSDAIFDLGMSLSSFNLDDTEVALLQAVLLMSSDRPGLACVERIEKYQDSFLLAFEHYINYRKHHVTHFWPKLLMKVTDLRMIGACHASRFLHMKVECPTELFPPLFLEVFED
Test: qHTS assay for small molecule agonists of thyroid hormone receptor beta signaling (AID 588545)
Settings: TR-UAS-bla GripTite HEK 293, beta-lactamase ratio, agonist mode, 18 h; series mostly up to 76.7 µM; activation: at the top concentration
Procedure, shortened: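 Cells (2500/well) were seeded, incubated 4 hrs at 37 C, dosed with a compound series, incubated 18 hrs, loaded with CCF4 dye for 2 hrs at RT, then read for fluorescence. Data were scaled between DMSO (0%) and 10 nM T3 (100%).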
With CNc1nc(=O)n(C2CCCCC2)c(=O)n1C the “activation” value was 0.733% (inactive).
With CCCCCCCC[Si](Cl)(Cl)Cl the “activation” value was -5.33% (inactive).
With CCCCCCCOC(=O)c1ccccc1C(=O)OCCCCCCC the “activation” value was 0.326% (inactive).
For C=Cc1ccc(P(c2ccccc2)c2ccccc2)cc1, the “activation” value was -4.72% (inactive).
With CCCCCCCCCCCCCCCCCCN the “activation” value was -2.56% (inactive).
With CC(=O)N(CCN(C(C)=O)C(C)=O)C(C)=O the “activation” value was -4.13% (inactive).
In the case of CCCC/C=C\CCCCCCCCO, the “activation” value is reported as -10.6% (inactive).
With Nc1cc(Cl)nc(C(=O)O)c1Cl the “activation” value was -7.33% (inactive).
With C[Si](Cl)(Cl)[Si](C)(Cl)Cl the “activation” value was 0.0406% (inactive).
With CCCCCCCCCc1ccccc1 the “activation” value was 4.03% (inactive).
With C[Si](Cl)(Cl)c1ccccc1 the “activation” value was -5.23% (inactive).
With COC(=O)c1c(Cl)nn(C)c1S(=O)(=O)NC(=O)Nc1nc(OC)cc(OC)n1 the “activation” value was -1.1% (inactive).
